The results in this text go back to PubChem BioAssay (EPA / NIEHS).

Calls of active or inactive are those of the source. Rule for the calls: active = hit-call score of the fitted dose curve at least 0.9, where 1 is the maximum; inactive = score below 0.9.

The nature of assay [1]: ATG_CRE_CIS: Attagene CIS-FACTORIAL HepG2 Assay for human cAMP Responsive Element (CRE) binding protein 3 (AID 2282926). The note with it: HepG2 CRE cis-reporter, Attagene multiplexed mRNA; actives raise or lower the signal. A digest of the protocol:
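Endogenous transcription factor activity read via CRE-regulated reporter transcripts in transfected HepG2 cells. After 24 h exposure, RNA was reverse-transcribed, amplified, fluorescently labelled and sized by capillary electrophoresis; gain or loss fitted against DMSO.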

A short description of assay [2]: ATG_CMV_CIS: Attagene CIS-FACTORIAL HepG2 Assay for human CMV (Internal Marker) (AID 2282928).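 Note: endpoint acts as a background internal control marker rather than a target.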 The note with it: HepG2 CMV promoter reporter, transcription factor profiling; actives raise or lower the signal. Put shortly:
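Readout: fluorescent reporter cDNA fragments separated by capillary electrophoresis after RT-PCR and HpaI cut. Cells: HepG2 carrying transfected cis-promoter reporter constructs, dosed 24 h. Endpoint serves as background internal-marker control, fit bidirectionally versus DMSO.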

The nature of assay [3]: ATG_DR4_LXR_CIS: Attagene CIS-FACTORIAL HepG2 Assay for human Liver X Receptor (LXR), DR4 submotif (AID 2282929). The note with it: HepG2 Attagene DR4 cis-reporter, mRNA transcription; actives raise or lower the signal. Put shortly:
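HepG2, transient MRTU transfection, cis-element (DR4) promoter; 24 h compound exposure; total RNA → oligo(dT) RT → PCR → 6-FAM primer extension → HpaI cut → CE. Gain/loss vs DMSO, bidirectional fit.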

Assay [4] has as its target Aryl hydrocarbon receptor (Homo sapiens) (UniProt P35869). In words: ATG_Ahr_CIS: Attagene CIS-FACTORIAL HepG2 Assay for human Aryl Hydrocarbon Receptor (Ahr) (AID 2282930). The note with it: HepG2 AhR cis-factorial reporter transcription; actives raise or lower the signal. A digest of the protocol:
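HepG2 cells transiently transfected with cis-element-driven multiplexed reporter units; endogenous AhR activity read as reporter mRNA 24 h after dosing, via RT-PCR, 6-FAM labelling, HpaI digestion and capillary electrophoresis. Bidirectional fit relative to DMSO.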

Assay [5] can be described thus: ATG_AP_1_CIS: Attagene CIS-FACTORIAL HepG2 Assay for human Activator Protein 1 (AP-1) (AID 2282931). The note with it: HepG2 Attagene cis-factorial AP-1 reporter mRNA; actives raise or lower the signal. A digest of the protocol: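 Transient MRTU transfection of HepG2 → 24 h chemical treatment → RNA isolation, RT-PCR, 6-FAM labelling, HpaI digest → capillary electrophoresis. Fit: bidirectional, DMSO negative control.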

Assay [6] in a line: ATG_AP_2_CIS: Attagene CIS-FACTORIAL HepG2 Assay for human Activator Protein 2 (AP-2) (AID 2282932). The note with it: HepG2 AP-2 cis-reporter, Attagene transcription factor profiling; actives raise or lower the signal. Put shortly:
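Read-out: fluorescent reporter mRNA via RT-PCR and capillary electrophoresis, 24 h post-dose in transiently transfected HepG2. Endogenous factors drive cis-promoter reporters; gain or loss of signal fitted bidirectionally against DMSO.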

Assay [7] in a line: ATG_BRE_CIS: Attagene CIS-FACTORIAL HepG2 Assay for human Bone Morphogenetic Protein (BMP) Response Element (BRE) (AID 2282933). The note with it: HepG2 BMP response element reporter, Attagene transcription factor profiling; actives raise or lower the signal. Put shortly: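 A HepG2 multiplex reporter system measured inducible reporter mRNA 24 h post-dosing. Detection: RT-PCR, 6-FAM primer extension, HpaI digestion, capillary electrophoresis. Activity fitted bidirectionally relative to DMSO.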

Assay [8] deals with Transcription factor E2F1 (Homo sapiens) (UniProt Q01094). In words: ATG_E2F_CIS: Attagene CIS-FACTORIAL HepG2 Assay for human E2F Transcription Factor 1 (AID 2282935). The note with it: HepG2 Attagene cis-reporter, E2F reporter RNA transcripts; actives raise or lower the signal. A digest of the protocol:
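Transient MRTU transfection of HepG2; 24 h compound exposure; RNA → oligo(dT) RT → PCR → FAM label → HpaI cut → CE fluorescence. Gain/loss of signal fit against DMSO.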

The nature of assay [9]: ATG_E_Box_CIS: Attagene CIS-FACTORIAL HepG2 Assay for human Enhancer Box (E-box) (AID 2282936). The note with it: HepG2 E-box cis-reporter transcription, actives raise or lower the signal. Put shortly: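 Transiently transfected HepG2, endogenous TF-driven reporters, 24 h dosing. Readout: RT-PCR plus capillary electrophoresis of fluorescent reporter fragments. Gain or loss of signal fitted bidirectionally against DMSO baseline.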

Assay [10] can be described thus: ATG_M_61_CIS: Attagene CIS-FACTORIAL HepG2 Assay for M61 Transcription Factor (Internal Marker) (AID 2282937). The note with it: HepG2 Attagene CIS-FACTORIAL M61 internal marker reporter; actives raise or lower the signal. Put shortly:
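Human liver HepG2, transient MRTU transfection (cis promoter elements), 24 h compound. Total RNA → oligo(dT) RT → PCR → FAM label → HpaI → CE. Internal background marker; bidirectional fitting, DMSO = baseline.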

The nature of assay [11]: ATG_M_19_CIS: Attagene CIS-FACTORIAL HepG2 Assay for M19 Transcription Factor (Internal Marker) (AID 2282939). The note with it: HepG2 Attagene CIS-FACTORIAL M19 internal marker reporter; actives raise or lower the signal. Put shortly:
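Chemical-treated HepG2 (24 h) with MRTU constructs; reporter transcripts detected by fluorescent RT-PCR fragment analysis on capillary electrophoresis. Internal background marker, DMSO as baseline.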

A short description of assay [12]: ATG_ERE_CIS: Attagene CIS-FACTORIAL HepG2 Assay for Estrogen Response Element (ERE) (AID 2282940). The note with it: HepG2 ERE cis-reporter, Attagene RNA transcript; actives raise or lower the signal. Put shortly:
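Human liver cells (HepG2) bearing transiently transfected, promoter-regulated reporter units were exposed 24 h. Reporter mRNA induction was detected by capillary electrophoresis of labelled RT-PCR products and fitted bidirectionally to DMSO.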

Assay [13] can be described thus: ATG_Ets_CIS: Attagene CIS-FACTORIAL HepG2 Assay for human Erythroblast Transformation Specific (ETS) (AID 2282941). The note with it: HepG2 ETS cis-reporter transcription, actives raise or lower the signal. A digest of the protocol:
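RT-PCR/capillary electrophoresis fluorescence read-out of reporter mRNA; HepG2 transient multi-reporter transfection; 24 h compound exposure; gain or loss of signal fitted bidirectionally relative to DMSO.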

Assay [14] concerns the target Hepatocyte nuclear factor 3-beta (Homo sapiens) (UniProt Q9Y261). In words: ATG_FoxA2_CIS: Attagene CIS-FACTORIAL HepG2 Assay for human Forkhead box A2 (FOXA2) (AID 2282942). The note with it: HepG2 cis-reporter transcription factor activity, 24 h; actives raise or lower the signal. Put shortly:
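Transient MRTU transfection of HepG2 liver cells; 24 h treatment; total RNA → oligo(dT) RT → PCR → FAM primer extension → HpaI cut → CE. Bidirectional fit vs DMSO.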

Assay [15] can be described thus: ATG_FoxO_CIS: Attagene CIS-FACTORIAL HepG2 Assay for human Forkhead box O (FoxO) (AID 2282943). The note with it: HepG2 Attagene cis-reporter, FoxO element, mRNA; actives raise or lower the signal. Put shortly: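 HepG2 cells transiently transfected with cis-element-driven reporter units report endogenous FoxO activity. After 24 h chemical exposure, reporter mRNA quantified by RT-PCR, fluorescent labeling, HpaI digestion and capillary electrophoresis; bidirectional fit versus DMSO.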

Assay [16] can be described thus: ATG_GATA_CIS: Attagene CIS-FACTORIAL HepG2 Assay for human GATA Binding Protein (AID 2282944). The note with it: HepG2 GATA cis-element reporter, Attagene multiplex mRNA; actives raise or lower the signal. A digest of the protocol:
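Transfected cis-reporter HepG2 cells were treated with chemicals for 24 hours. Total RNA was then converted to cDNA, amplified with reporter-specific primers and analysed by fluorescent capillary electrophoresis, using DMSO-treated wells as baseline.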

A short description of assay [17]: ATG_GLI_CIS: Attagene CIS-FACTORIAL HepG2 Assay for human Zinc Finger Protein GLI1 (AID 2282945). The note with it: HepG2, Attagene cis-factorial reporter mRNA, GLI element; actives raise or lower the signal. A digest of the protocol: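 Transiently transfected HepG2 cells report endogenous transcription factor activity via cis-element-driven reporter units. After 24 h compound exposure, reporter mRNA was measured by RT-PCR with capillary electrophoresis; bidirectional fitting against DMSO baseline.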

The target of assay [18] is Retinoic acid receptor alpha (Homo sapiens) (UniProt P10276). The experiment in a line: ATG_DR5_RAR_CIS: Attagene CIS-FACTORIAL HepG2 Assay for human Retinoic Acid Receptor Alpha (RARE), DR5 submotif (AID 2282934). The note with it: HepG2 Attagene cis-factorial RARE DR5 reporter, mRNA; actives raise or lower the signal. Put shortly:
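HepG2 cells transiently transfected with multiplexed reporter units; DR5 cis-element drives reporter through endogenous transcription factors. After 24 h dosing, reporter mRNA quantified by RT-PCR, fluorescent labeling, HpaI digestion and capillary electrophoresis; bidirectional fitting versus DMSO.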

Assay [19] can be described thus: ATG_EGR_CIS: Attagene CIS-FACTORIAL HepG2 Assay for human Early Growth Response 1 (EGR1) (AID 2282938). The note with it: HepG2 Attagene CIS-FACTORIAL EGR reporter mRNA; actives raise or lower the signal. Put shortly: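 Transient transfection of human HepG2 with multiple cis-regulated reporter units, chemical exposure 24 h, total RNA isolated. Reverse transcription, PCR, fluorescent labelling and capillary electrophoresis quantify reporter transcripts; activity fitted bidirectionally against DMSO.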

Retinoic acid receptor alpha (Homo sapiens), sequence (P10276 whole entry, looked up): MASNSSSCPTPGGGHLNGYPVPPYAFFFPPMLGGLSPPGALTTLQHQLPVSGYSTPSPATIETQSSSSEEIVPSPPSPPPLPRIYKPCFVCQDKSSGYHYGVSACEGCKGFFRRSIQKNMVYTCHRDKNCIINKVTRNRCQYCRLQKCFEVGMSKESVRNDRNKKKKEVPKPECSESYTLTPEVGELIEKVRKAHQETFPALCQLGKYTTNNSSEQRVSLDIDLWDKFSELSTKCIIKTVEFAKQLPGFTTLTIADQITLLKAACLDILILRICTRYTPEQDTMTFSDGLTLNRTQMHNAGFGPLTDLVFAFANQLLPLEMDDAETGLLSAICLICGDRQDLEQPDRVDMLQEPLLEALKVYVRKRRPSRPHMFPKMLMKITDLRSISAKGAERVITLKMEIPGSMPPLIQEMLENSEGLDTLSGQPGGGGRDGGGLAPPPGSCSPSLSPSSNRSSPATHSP
Transcription factor E2F1 (Homo sapiens), sequence (Q01094 whole entry, looked up): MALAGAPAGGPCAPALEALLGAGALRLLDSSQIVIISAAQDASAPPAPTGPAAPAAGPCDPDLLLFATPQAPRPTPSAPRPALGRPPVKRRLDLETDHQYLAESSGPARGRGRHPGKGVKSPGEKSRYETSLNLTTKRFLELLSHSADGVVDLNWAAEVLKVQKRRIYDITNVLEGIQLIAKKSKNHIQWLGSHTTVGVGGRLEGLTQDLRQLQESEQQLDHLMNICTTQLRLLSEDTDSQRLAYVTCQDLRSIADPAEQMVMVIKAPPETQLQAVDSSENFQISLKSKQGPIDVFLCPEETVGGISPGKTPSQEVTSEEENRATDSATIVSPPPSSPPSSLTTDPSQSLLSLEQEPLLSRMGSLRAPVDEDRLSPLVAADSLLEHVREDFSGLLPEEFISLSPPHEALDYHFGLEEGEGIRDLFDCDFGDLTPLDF
Hepatocyte nuclear factor 3-beta (Homo sapiens), sequence (Q9Y261 whole entry, looked up): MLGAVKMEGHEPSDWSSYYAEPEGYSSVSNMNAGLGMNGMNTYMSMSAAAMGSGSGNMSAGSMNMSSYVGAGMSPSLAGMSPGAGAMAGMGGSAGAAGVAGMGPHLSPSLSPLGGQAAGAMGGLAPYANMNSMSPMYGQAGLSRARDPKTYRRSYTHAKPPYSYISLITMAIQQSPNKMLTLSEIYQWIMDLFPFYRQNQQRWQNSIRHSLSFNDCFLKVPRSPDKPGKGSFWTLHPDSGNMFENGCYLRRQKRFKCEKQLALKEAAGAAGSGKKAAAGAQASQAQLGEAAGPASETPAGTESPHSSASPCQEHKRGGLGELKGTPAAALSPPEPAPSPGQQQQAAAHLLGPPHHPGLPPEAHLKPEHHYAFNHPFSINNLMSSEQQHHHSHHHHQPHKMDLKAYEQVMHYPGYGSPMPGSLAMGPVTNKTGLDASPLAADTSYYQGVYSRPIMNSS
Aryl hydrocarbon receptor (Homo sapiens), sequence (P35869 whole entry, looked up): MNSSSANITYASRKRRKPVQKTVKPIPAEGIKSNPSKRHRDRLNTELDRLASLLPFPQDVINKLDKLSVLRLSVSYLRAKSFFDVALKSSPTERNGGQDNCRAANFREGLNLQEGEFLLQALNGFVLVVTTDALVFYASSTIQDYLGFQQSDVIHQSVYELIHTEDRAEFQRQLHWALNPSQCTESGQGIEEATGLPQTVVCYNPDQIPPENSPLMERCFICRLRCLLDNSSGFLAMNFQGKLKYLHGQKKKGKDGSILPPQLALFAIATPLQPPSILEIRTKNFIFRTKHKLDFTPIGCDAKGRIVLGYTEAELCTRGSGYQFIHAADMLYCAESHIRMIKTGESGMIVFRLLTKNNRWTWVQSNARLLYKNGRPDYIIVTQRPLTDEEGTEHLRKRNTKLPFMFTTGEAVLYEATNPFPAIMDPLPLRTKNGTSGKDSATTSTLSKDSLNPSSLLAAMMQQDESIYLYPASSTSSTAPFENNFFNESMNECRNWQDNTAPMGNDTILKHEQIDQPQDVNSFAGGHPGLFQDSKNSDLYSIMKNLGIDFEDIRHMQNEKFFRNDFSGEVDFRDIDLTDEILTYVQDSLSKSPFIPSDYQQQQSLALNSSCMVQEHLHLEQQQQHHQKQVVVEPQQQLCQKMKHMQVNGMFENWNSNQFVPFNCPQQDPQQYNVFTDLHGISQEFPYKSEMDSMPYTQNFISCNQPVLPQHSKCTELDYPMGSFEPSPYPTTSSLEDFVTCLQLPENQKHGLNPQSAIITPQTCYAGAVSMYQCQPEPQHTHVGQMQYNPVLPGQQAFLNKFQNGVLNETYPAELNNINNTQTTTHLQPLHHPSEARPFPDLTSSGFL

The term AC50 denotes the midpoint of the concentration-response curve, whichever way the signal moves. Consider `NNC(=O)c1ccncc1`, for which the compound was classed as inactive in assay [1], in assay [2], in assay [3], in assay [4], in [5] and in [6]. The compound was classed as inactive in assay [7], in assay [8], in [9], in assay [10], in assay [11] and in [13]. Besides, the compound was called inactive in [14], in assay [15], in assay [16] and in assay [17]. In addition, the AC50 in assay [12] is 26.6 µM (active).

On to `CCc1cccc(CC)c1N`, for which the compound was classed as inactive in assay [1], in assay [2], in assay [3], in assay [4], in [5] and in assay [6]. For the same compound, the compound was classed as inactive in assay [7], in assay [8], in [9], in assay [10], in [11] and in assay [12]. In addition, the outcome in assay [13], in assay [14], in assay [15], in [16] and in assay [17] was inactive.

As for `NCC(F)(F)C(F)(F)C(F)(F)C(F)(F)F`, the outcome in [1], in [2], in [3], in assay [4], in assay [5] and in assay [6] was inactive. Besides, the outcome in assay [7], in [18], in [9], in assay [10], in assay [11] and in [12] was inactive. The call in [13], in [14], in [15], in assay [16] and in assay [17] was inactive.

On to `C=CN1CCCC1=O`, for which the compound was called inactive in assay [1], in assay [2], in [3], in assay [4], in [5] and in [6]. Further, the compound was classed as inactive in assay [7], in [9], in assay [10], in assay [11], in assay [12] and in [13]. The compound was classed as inactive in [14], in [15], in assay [16] and in assay [17].

For the compound `O=C(NO)C1(NS(=O)(=O)c2ccc(Oc3ccc(F)cc3)cc2)CCOCC1`, the call in assay [1], in assay [2], in [3], in assay [4], in [5] and in assay [6] was inactive. For the same compound, the result in [7], in [18], in assay [9], in assay [10], in assay [11] and in assay [12] was inactive. The compound was classed as inactive in assay [13], in assay [14], in assay [15], in assay [16] and in assay [17].

For the compound `c1ccc2ncccc2c1`, the call in [1], in [2], in [3], in [5], in assay [6] and in assay [7] was inactive. The result in [8], in assay [9], in assay [10], in assay [11], in assay [12] and in [13] was inactive. Further, the result in assay [14], in [15], in assay [16] and in [17] was inactive. For the same compound, the AC50 in assay [4] is 41.9 µM (active).

In the case of `CCCCCCCCCC`, the call in assay [1], in assay [2], in [3], in assay [4], in assay [5] and in assay [6] was inactive. The compound was called inactive in assay [7], in assay [8], in assay [9], in [10], in assay [19] and in assay [11]. The result in assay [12], in assay [13], in assay [14], in assay [15] and in assay [17] was inactive. In addition, the AC50 in assay [16] was 0.033 µM (active).

As to `CCCCN1C(=O)[C@@H]([C@H](O)C2CCCCC2)NC(=O)C12CCN(Cc1ccc(Oc3ccc(C(=O)O)cc3)cc1)CC2`, the outcome in assay [1], in assay [2], in assay [4], in [5], in assay [6] and in assay [7] was inactive. Also, the result in [8], in assay [9], in [10], in assay [19], in [11] and in [12] was inactive. Also, the compound was classed as inactive in assay [13], in [14], in assay [15], in [16] and in assay [17]. In assay [3], the AC50 was 71.5 µM (active).
